Screening results deposited in PubChem by National Center for Advancing Translational Sciences (NCATS).
WRN inhibitor: WRN helicase (human) inhibition; WRN helicase unwinding, fluorescent forked duplex, kinetic; Q14191; actives 0.46% (n = 360,000); Potency, µM (series often up to 114 µM), for the others: at the highest dose activity change, negative = inhibition, hits mostly inhibitors; AID 651768; further: potency means the concentration at half of the fitted maximal effect; on the % scale 0 is the no-effect control and ±100 the full control effect; nearly all actives have a fitted effect of over 55% in size
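Kinetic fluorescence helicase assay: unwinding of a quenched forked DNA duplex (100 nM final) with 2 mM ATP final raises red fluorescence (525/598 nm). Compounds sat 15 min at room temperature with 20 nM WRN beforehand.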
FEN1 inh: inhibitors of human flap endonuclease 1. actives 0.35% (n = 390,000). Recombinant FEN1 flap cleavage, fluorescence, 15 min. Potency, µM (highest dose often 114 µM), without a hit: top-dose activity change, negative = inhibition, actives largely listed as inhibitors. P39748; further: potency means the concentration at half of the fitted maximal effect; on the % scale 0 is the no-effect control and ±100 the full control effect; nearly all actives have a fitted effect of over 65% in size
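In this screen, 50 nM flap DNA substrate was added to 10 nM FEN1 pretreated with compound for 15 min at room temperature; cleavage was followed with reads at 0 and 15 min, and Hill fitting gave concentration–response parameters.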
Pol beta inh-1: inhibitors of human DNA polymerase beta. Potency, µM (titrated, usually from 114 µM), inactives show at the top dose activity change, negative = inhibition, hits mostly inhibitors. actives 1.3% (n = 340,000). AID 485314. Pol beta primer extension/strand displacement, fluorescence kinetic. P06746; further: potency means the concentration at half of the fitted maximal effect; on the % scale 0 is the no-effect control and ±100 the full control effect
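Pol beta (10 nM) and compounds were preincubated 15 min at room temperature, then 50 nM substrate (final) started primer extension/strand displacement. Reads were taken at 0 and 10 min; concentration-response data were fitted to a four-parameter Hill equation.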
Pol iota inh: blocks human DNA polymerase iota activity | Q9UNA4 | Pol iota fluorescent replication assay, 10 min | Potency, µM (doses to about 115 µM), inactives show at the highest dose activity, negative = inhibition, actives largely listed as inhibitors | actives 1% (n = 390,000) | AID 588590; further: potency means the concentration at half of the fitted maximal effect
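Fluorescent replication assay read twice, at 0 min and 10 min after adding 50 nM (final) substrate. Enzyme (10 nM) and compounds were first incubated 15 min at room temperature; enzyme-free buffer wells were negative controls.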
POLH inh: inhibitors of human DNA polymerase eta; AID 588591; recombinant Pol eta, fluorescent DNA replication assay; actives 1.2% (n = 390,000); Potency, µM (titrated, usually from 114 µM), for inactives: at the highest dose activity change, negative = inhibition, most hits filed as inhibitors; Q9Y253; further: potency means the concentration at half of the fitted maximal effect; on the % scale 0 is the no-effect control and ±100 the full control effect
Target sequence (Q9Y253 whole entry, looked up): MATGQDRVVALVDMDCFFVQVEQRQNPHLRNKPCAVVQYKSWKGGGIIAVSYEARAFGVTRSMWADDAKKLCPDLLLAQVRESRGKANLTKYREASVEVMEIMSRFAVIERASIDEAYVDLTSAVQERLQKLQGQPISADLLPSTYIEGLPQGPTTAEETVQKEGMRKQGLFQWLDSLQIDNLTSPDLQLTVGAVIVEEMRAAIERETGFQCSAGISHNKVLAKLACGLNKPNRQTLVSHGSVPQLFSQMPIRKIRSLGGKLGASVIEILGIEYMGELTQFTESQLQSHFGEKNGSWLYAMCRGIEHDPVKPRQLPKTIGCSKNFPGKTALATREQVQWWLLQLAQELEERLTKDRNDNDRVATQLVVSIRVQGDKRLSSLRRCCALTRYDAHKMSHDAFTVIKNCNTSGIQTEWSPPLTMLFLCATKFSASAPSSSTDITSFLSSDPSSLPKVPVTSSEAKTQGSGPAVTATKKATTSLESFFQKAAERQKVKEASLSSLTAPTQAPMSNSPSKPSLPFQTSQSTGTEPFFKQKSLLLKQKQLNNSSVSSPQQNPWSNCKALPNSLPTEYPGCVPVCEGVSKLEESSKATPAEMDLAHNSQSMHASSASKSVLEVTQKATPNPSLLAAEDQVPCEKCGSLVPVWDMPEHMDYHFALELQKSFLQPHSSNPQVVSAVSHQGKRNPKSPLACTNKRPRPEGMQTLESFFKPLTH
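Pol eta (10 nM) was preincubated with compounds for 15 min at room temperature, after which fluorescent replication substrate (50 nM final) was added to start the reaction. Fluorescence was read kinetically at 0 and 10 min.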
POLK inh: blocks human DNA polymerase kappa activity; Q9UBT6; purified Pol kappa, fluorescent DNA synthesis assay, 10 min; Potency, µM (top dose mostly 107 µM), without a hit: top-dose activity, negative = inhibition, actives largely listed as inhibitors; actives 0.53% (n = 400,000); further: potency means the concentration at half of the fitted maximal effect; on the % scale 0 is the no-effect control and ±100 the full control effect
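Here, compound and 10 nM enzyme are combined for 15 min at room temperature; adding 50 nM substrate (final) starts DNA synthesis, tracked by fluorescence at 0 and 10 min against buffer-only wells.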
Pol beta inh-2: Inhibitors of human DNA polymerase beta, hit validation | Pol beta primer extension/strand displacement, fluorescence kinetic | AID 540280 | Potency, µM, actives largely listed as inhibitors | shares compounds with Pol beta inh-1 | actives 87% (n = 250); calls by dose curve; further: potency means the concentration at half of the fitted maximal effect
Klenow inh: Klenow polymerase inhibition, pol beta selectivity check. shares compounds with Pol beta inh-1. Klenow exo- polymerase counter-screen, fluorescent DNA substrate. activity change, negative = inhibition, % at 57.1 µM. 250 tested, under 10 active
HIV RT inh: inhibits HIV-1 reverse transcriptase in counter-screen; shares compounds with Pol beta inh-1; HIV-1 RT polymerase activity, counter-screen; activity % (negative = inhibition, positive = activation), % at 57.1 µM; 250 tested, under 10 active
POLB valid: validation of human DNA polymerase beta inhibitors; shares compounds with Pol beta inh-1; radiolabeled primer extension gel assay, phosphorimager; inhibition, % at 10 µM; actives 91% (n = 110); AID 540325;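 active means inhibition at 10 µM of 30% or more; inconclusive means no clear call, values can overlap the other calls; inactive means inhibition at 10 µM under 30%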
Active calls of the source: *; ? = inconclusive; . = not tested or not shown; [ ] = another dose, or the depositor's remark. In the library only some 2.4% were active in any assay of this set; here they are far more common. Unless noted, the call rests on the fitted dose curve; in most records, active means well fitted curve in the direction sought with a large enough effect; inconclusive means small, poorly fitted or top-dose-only effect, or another doubt; inactive means no such curve, though single readings can be large; an effect the other way counts as inactive or inconclusive.

SMILES	WRN inhibitor	FEN1 inh	Pol beta inh-1	Pol iota inh	POLH inh	POLK inh	Pol beta inh-2	Klenow inh	HIV RT inh	others
Cc1cc(C)n2nc(SCc3cc(=O)oc4cc(O)ccc34)nc2n1	.	.	12.6µM*	.	.	.	22.4*	-27.0	13.6	POLB valid=83.8*
Oc1cccc2ccc[n+](CC(O)CBr)c12 (configuration not stated)	.	-0.4%	.	37.6%	.	-18.5%	.	.	.
O=C(Nc1cc(S(=O)(=O)Nc2ccc(Cl)cc2)ccc1O)c1ccc(S(=O)(=O)N2CCCCCC2)cc1	?	-9.9%	5.62µM*	?	?	-20.5%	22.4*	-16.2	10.7	POLB valid=67.5*
C#CCn1c(=NC(=O)c2cccs2)sc2cccc(OC)c21	-19.6%	-23.9%	20µM*	?	?	-11.7%	31.6*	-9.2	43.3	POLB valid=77.3*
Cc1sc(NC(=O)c2sc3nc4c(C)cccc4cc3c2N)c(C#N)c1C	?	-22.0%	5.01µM*	?	2.82µM*	-27.5%	8.91*	-30.4	2.4
COc1cc(NC(=O)c2cccs2)c(C(=O)OCC(=O)NCc2ccco2)cc1OC	?	-10.9%	12.6µM*	?	10µM*	79.4µM*	31.6*	3.9	16.9
CC1CCC(NC(=O)COC(=O)c2ccc3ncsc3c2)CC1 (configuration not stated)	12.7%	11.3%	.	?	-3.3%	-0.6%	.	.	.
COc1ccc(CNC(=O)CC[C@H]2O[C@@H](n3ccc(=O)[nH]c3=O)[C@H](O)[C@@H]2O)cc1	-10.3%	.	.	.	.	.	.	.	.
CCCCn1c(NC(=O)CC)c(C#N)c2nc3ccccc3nc21	-12.5%	-7.9%	2.3%	22.4%	-16.8%	-5.6%	.	.	.
O=C(Cn1cnc2c(cnn2-c2ccc(F)cc2)c1=O)NCc1ccco1	-1.5%	6.6%	27.2%	9.7%	-15.3%	-2.7%	.	.	.
c1ccc(-c2ccc(-c3nc(-c4ccccn4)no3)cc2)cc1	-3.3%	-1.3%	1.1%	6.1%	-19.3%	0.2%	.	.	.
CC1=C(C(=O)Nc2ccccc2)C(c2cccs2)n2nc(SCc3ccccc3F)nc2N1 (configuration not stated)	.	-6.8%	19.3%	?	4.5%	-6.2%	.	.	.
CC(C)C(NC(=O)OCc1ccccc1)C(=O)OCC(=O)NCc1ccco1 (configuration not stated)	?	-1.5%	20µM*	?	8.91µM*	?	?	-19.6	8.5	POLB valid=83.6*
COC(=O)c1sccc1-c1ccc(C(=O)Nc2cccc(Cl)c2)o1	?	?	14.1µM*	?	?	-29.2%	17.8*	-0.5	30.6
CCCCCn1c(N)c(-c2nc3ccccc3o2)c2c([N+](=O)[O-])nn(C)c(=O)c21	-31.2%	-1.3%	1.41µM*	-1.9%	?	-12.3%	11.2*	-14.0	7.8
O=C(Nc1cccc([N+](=O)[O-])c1)c1cc2ccccc2cc1O	-22.3%	5.3%	17.8µM*	44.7µM*	?	-27.5%	28.2*	-7.8	27.0	POLB valid=97.7*
c1ccc2c(Nc3nc(-c4ccncc4)nc4ccccc34)cccc2c1	-11.7%	3.0%	27.4%	12.1%	-11.3%	0.4%	.	.	.
O=C(Cc1cccs1)Nc1nnc(SCc2cccc3ccccc23)s1	-7.7%[11.6 µM]	0.9%	8.91µM*	22.4µM*	?	50.1µM*	28.2*	-17.7	24.1	POLB valid=71.0*
Cc1ccc(CNC(=O)c2cccc(Nc3nc4ccccc4n4nnnc34)c2)cc1	.	14.9%	8.5%	9.5%	-8.7%	-1.7%	.	.	.
O=C(O)c1ccc(/C=C/c2nc3ccccc3c(=O)[nH]2)cc1	-3.3%[57.1 µM]	23.7%	1.3%	?	2.4%	-17.2%	.	.	.
N#Cc1c2nc3ccccc3nc2n2cc(NC(=O)c3ccc(F)cc3)ccc12	20µM*	?	6.31µM*	?	35.5µM*	?	10*	-19.3	0.4
CC(C)n1c(=S)[nH]c2scc(-c3cccs3)c2c1=O	-33.0%	-7.1%	7.94µM*	20µM*	17.8µM*	?	22.4*	4.1	10.4	POLB valid=98.0*
C=CCn1c(SCc2cc(=O)n3ccsc3n2)nnc1C1CCCCC1	4.0%[11.6 µM]	-8.6%	20µM*	25.1µM*	79.4µM*	?	?	-22.2	23.6	POLB valid=87.3*
COc1ccc(-c2nnc(SCC(=O)N3CCc4ccccc43)o2)cc1OC	.	-2.8%	-29.9%	25.8%	-15.6%	-1.7%	.	.	.
O=C1CCC/C1=C/Nc1ccc(Cl)cc1	3.6%	-2.6%	-9.4%	-12.7%	-6.0%	-2.2%	.	.	.
SMILES	WRN inhibitor	FEN1 inh	Pol beta inh-1	Pol iota inh	POLH inh	POLK inh	Pol beta inh-2	Klenow inh	HIV RT inh	others
CCSc1ncc(Cl)c(C(=O)Nc2sc(C(C)=O)c(C)c2C(=O)OC)n1	.	-6.6%	26.6%	-11.5%	-0.4%	14.8%	.	.	.
Cc1cccc(C(O)c2ncc(-c3ccc(C(F)(F)F)cc3)[nH]2)c1C (configuration not stated)	-3.2%	.	.	.	.	.	.	.	.
CC(C)(C)c1ccc(C(=O)N/C(=C\c2ccco2)C(=O)O)cc1	-10.3%	-5.2%	?	40.9%	-15.5%	0.7%	.	.	.
O=C(COc1ccccc1[N+](=O)[O-])Nc1ccc2oc(=O)ccc2c1	-5.1%	19.5%	-10.5%	-9.3%	2.9%	6.5%	.	.	.
O=C(Nc1ccc2nn(-c3ccccc3)nc2c1)c1ccc(Br)o1	-32.1%	-4.1%	20µM*	?	79.4µM*	?	20*	-18.1	11.7
COc1ccc(Cc2nnc(NC(=O)Cc3cccs3)s2)cc1OC	?	-19.4%	8.91µM*	?	6.31µM*	79.4µM*	?	-25.2	41.8
CCOc1ccc(CCNC(=O)CSc2nnnn2-c2ccccc2Cl)cc1OCC	.	4.5%	13.8%	6.5%	-16.8%	5.1%	.	.	.
CC(=O)N=c1sc2ccccc2n1C	3.5%	6.1%	18.0%	6.0%	6.4%	-3.0%	.	.	.
COc1ccc([C@H]2C[C@@H](O)[C@H](n3cc(C4CC4)nn3)CN2CC2CCCCC2)cc1	-4.0%	.	.	.	-10.8%	.	.	.	.
